{"source": "PubChem BioAssay (EPA / NIEHS)", "note": "The source made the active and inactive calls. How the source made its calls: active means hit-call score of the fitted dose curve at least 0.9, where 1 is the maximum; inactive means score below 0.9.", "data": [{"test": "CEETOX_H295R_MTT_cell_viability: Viability Assessment in the CeeTox HT-H295R MTT Assay (AID 2283718);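 on AC50: curve fitted both ways so AC50 may mark viability loss or gain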", "summary_of_the_method": "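H295R cells prestimulated 48 h with 10 uM forskolin, then exposed 48 h to test chemical (0.1% DMSO final). Viability by MTT (0.5 mg/ml, 4 h, 37 C), absorbance 570/650 nm; percent change versus DMSO, bidirectional fit.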", "values": [{"smiles": "CCCCCCCCCc1ccc(OCCO)cc1", "outcome": "inactive"}, {"smiles": "Cc1cccc(C)n1", "outcome": "inactive"}, {"smiles": "CCN(CC)c1ccc(C=O)cc1", "outcome": "inactive"}, {"smiles": "CCOCOCC", "outcome": "inactive"}, {"smiles": "CC(C)(C)c1cc(CCC(=O)NCCCCCCNC(=O)CCc2cc(C(C)(C)C)c(O)c(C(C)(C)C)c2)cc(C(C)(C)C)c1O", "outcome": "inactive"}, {"smiles": "CCn1c2ccccc2c2ccccc21", "outcome": "inactive"}, {"smiles": "CSc1ccc(O)cc1C", "outcome": "inactive"}, {"smiles": "CCN(CC)c1ccc(N=Nc2ccccc2)cc1", "outcome": "inactive"}, {"smiles": "C[C@]12CC[C@H]3C(=CCc4cc(O)ccc43)[C@@H]1CCC2=O", "outcome": "inactive"}, {"smiles": "CN1CN(C)CN(C)C1", "outcome": "inactive"}, {"smiles": "Oc1ccc2c(c1)CCC2", "outcome": "inactive"}, {"smiles": "O=c1[nH]cccc1O", "outcome": "inactive"}, {"smiles": "O=C1c2ccccc2C(=O)c2c(Cl)cccc21", "outcome": "inactive"}, {"smiles": "Nc1c(Br)cc([N+](=O)[O-])cc1Br", "AC50": "29.7 µM (active)"}, {"smiles": "OCCC(O)CO", "note": "(centres undefined)", "outcome": "inactive"}, {"smiles": "Cc1cc(O)c(C(C)(C)C)cc1C(C)(C)C", "outcome": "inactive"}, {"smiles": "O=C(c1ccccc1)c1ccc(Cl)cc1", "outcome": "inactive"}, {"smiles": "CC1CCCCC1", "outcome": "inactive"}, {"smiles": "Nc1cccnc1N", "outcome": "inactive"}]}]}
